# Screening results: PubChem, National Center for Advancing Translational Sciences (NCATS)
# Only some compounds are listed: those with a hit (about 19% of all), similar ones and a draw of the others.
# TDP1 inh: blocks human tyrosyl-DNA phosphodiesterase 1; Q9NUW8; recombinant TDP1, AlphaScreen DNA substrate cleavage; Potency, µM (series often up to 130 µM), for the others: top-dose activity change, negative = inhibition, usual class: inhibitors; 350,000 tested, 0.28% active; AID 485290; note: nearly all actives have a fitted effect of over 40% in size
# Target sequence (Q9NUW8 whole entry, looked up): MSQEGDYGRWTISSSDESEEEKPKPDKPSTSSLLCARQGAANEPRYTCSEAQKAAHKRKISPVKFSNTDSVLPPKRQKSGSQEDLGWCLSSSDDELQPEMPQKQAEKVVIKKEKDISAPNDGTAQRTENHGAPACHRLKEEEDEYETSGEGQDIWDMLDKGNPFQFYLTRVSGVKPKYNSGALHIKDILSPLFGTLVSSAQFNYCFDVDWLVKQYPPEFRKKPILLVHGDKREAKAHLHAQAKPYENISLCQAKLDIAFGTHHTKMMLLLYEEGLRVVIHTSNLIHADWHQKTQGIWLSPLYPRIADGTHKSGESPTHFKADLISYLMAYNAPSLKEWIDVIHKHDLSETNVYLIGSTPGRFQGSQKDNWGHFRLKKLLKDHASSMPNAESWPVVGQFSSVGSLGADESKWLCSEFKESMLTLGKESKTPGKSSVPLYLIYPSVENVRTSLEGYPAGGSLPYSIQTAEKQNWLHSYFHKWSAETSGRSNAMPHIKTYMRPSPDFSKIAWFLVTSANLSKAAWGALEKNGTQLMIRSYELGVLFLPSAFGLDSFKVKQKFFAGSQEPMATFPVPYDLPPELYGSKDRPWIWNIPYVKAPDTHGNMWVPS
#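 Tdp1 1 nM final; 15 min RT w/ cpd; substrate 15 nM, 5 min; beads 10 ug/ml, 10 min; AlphaScreen read. Neg ctrl: no enzyme.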
# TDP1 cell noCPT: qHTS for Inhibitors of human tyrosyl-DNA phosphodiesterase 1 (TDP1): qHTS in cells in absence of CPT. DT40 Tdp1-/- hTDP1 cells, no CPT, ATP luminescence, 48 h. Potency, µM (doses to about 46.2 µM), without a hit: top-dose activity change, negative = growth inhibition, actives largely listed as inhibitors. 420,000 tested, 15% active; note: nearly all actives have a fitted effect of over 55% in size
#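 Stably hTDP1-transfected Tdp1-null chicken DT40 cells were treated with library compounds minus camptothecin and grown for at least 48 hr at 37 °C, after which cellular ATP was quantified by luminescence.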
# Gal4-VP16 FLuc: inhibits Gal4-VP16 luciferase reporter, ROR gamma counter-screen. Drosophila S2 Gal4-VP16 UAS-luciferase, luminescence, 20 h. Potency, µM (doses to about 53.6 µM), without a hit: top-dose activity, negative = inhibition, hits mostly inhibitors. 310,000 tested, 3.5% active. AID 2546;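 note: Gal4-VP16 expression switched on by copper sulfate through the metallothionein promoter; nearly all actives have a fitted effect of over 50% in size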
# RORgamma inh: inhibitors of mouse ROR gamma transcriptional activity | Drosophila S2 Gal4-RORgamma UAS-luciferase reporter, 20 h | P51450 | Potency, µM (highest dose often 53.6 µM), inactives show top-dose activity change, negative = inhibition, hits mostly inhibitors | 310,000 tested, 5.4% active; note: nearly all actives have a fitted effect of over 60% in size
#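 Schneider cells (Drosophila), stable Gal4 DBD–ROR gamma + UAS-luc; 1 hr cmpd preincubation; Cu2+ induction 700 uM final; 20 hr ambient; luminescence.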
# DT40 TDP1 CPT: DT40-hTDP1 cell growth loss with CPT; chicken DT40 Tdp1-/-;hTDP1 cells + 20 nM CPT, ATP luminescence, 48 h; 420,000 tested, 12% active; Potency, µM (titrated, usually from 46.2 µM), for inactives: top-dose activity change, negative = growth inhibition, hits mostly inhibitors; note: nearly all actives have a fitted effect of over 55% in size
#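 Cell growth measured by CellTiter-Glo luminescence after a minimum 48 h, 37 C compound exposure with 20 nM CPT in Tdp1-knockout DT40 cells stably expressing hTDP1, seeded 400/well; qHTS titration format.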
# Starred values were filed as active, the others as inactive; ? = inconclusive; . = no result shown; [ ] = remark or other dose. Calls come from the whole dose curve; as a rule, active = well fitted curve in the direction sought with a large enough effect; inconclusive = small, poorly fitted or top-dose-only effect, or another doubt; inactive = no such curve, though single readings can be large; an effect the other way counts as inactive or inconclusive. % is set by controls: 0 for no effect and ±100 for the full control effect; potency is the fitted concentration of half-maximal effect.
SMILES,TDP1 inh,TDP1 cell noCPT,Gal4-VP16 FLuc,RORgamma inh,DT40 TDP1 CPT
CC1CCCC(C)N1C(=O)COC(=O)/C=C/c1ccc(Br)o1 (stereo not drawn),11µM*,-10%,.,.,-17%
Cc1noc(C)c1CNCc1ccccc1,.,10%,-6%,-15%,-24%
COc1ccc(-c2nc3sc(CCNC(=O)c4ccco4)c(C)n3n2)cc1,3%,13µM*,.,.,?
Cc1ccc(-c2cc(C(=O)N/N=C\c3cnn(C)c3C)c3ccccc3n2)cc1C,6%,10µM*,?,11µM*,12µM*
COc1ccc(C2C(C(C)=O)=C(O)C(=O)N2C)c(OC)c1 (stereo not drawn),-7%,-16%,4%,-13%,-1%
Cn1c(=O)c2cc(C(=O)NCCCN3CCN(c4cccc(Cl)c4)CC3)sc2c2ccccc21,2%,2.9µM*,.,.,?
CCn1c2c(c3cc(Cl)ccc31)CCCC2=O,0%,-28%,1%,?,-29%
O=C(N/N=C/C=C/c1ccccc1)c1cc(C2CC2)[nH]n1,-3%,-20%,-13%,?,7%
Cc1nn(C(C)C(=O)NCc2ccccc2)c(C)c1[N+](=O)[O-] (stereo not drawn),2%,-1%,-3%,25%,-25%
CCOC(=O)Cc1ccc(Nc2nc(NCc3cccs3)nc3ccsc23)cc1,.,21µM*,.,.,21µM*
Cc1ccc(-c2noc(CSc3nnnn3C3CCCCC3)n2)cc1,-3%,?,-6%,26%,21µM*
COc1ccc(C(=O)NCC(=O)N2CCNC(=O)C2)cc1OC,11%,1%,1%,-10%,2%
CN(C)S(=O)(=O)c1ccc(NC(=O)CNc2cc(S(=O)(=O)N3CCCC3)ccc2OCC(F)(F)F)cc1,4%,18µM*,?,?,21µM*
O=C(NC(c1ccc(F)cc1)c1ccc2ccccc2n1)C1CCN(CCOc2ccc(Cl)cc2)CC1 (stereo not drawn),.,21µM*,.,.,21µM*
CCCCCN1CSC(=S)N(Cc2ccccc2)C1,0%,3.7µM*,18µM*,10µM*,4.6µM*
CC1CCc2c(sc(NC(=O)C3c4ccccc4Oc4ccccc43)c2C(N)=O)C1 (stereo not drawn),3%,?,-12%,2%,?
COCCCNC(=S)Nc1cc2oc3ccccc3c2cc1OC,7%,6.5µM*,7.1µM*,5.6µM*,8.2µM*
COc1cc(-c2nnc3sc(Cc4ccc(Cl)cc4)nn23)cc(OC)c1OC,.,9.2µM*,.,.,12µM*
Cc1ccc(C)c(NC(=O)C2COc3ccccc3O2)c1 (stereo not drawn),.,-4%,19%,30%,0%
CN(CC(=O)Nc1ccc(N2CCOCC2)cc1)C(=O)c1cn(-c2ccccc2)nc1-c1ccccc1,-3%,?,.,.,11%
CCCCNC(=O)C1CCC(CNS(=O)(=O)c2c(C)cc(C)cc2C)CC1 (stereo not drawn),.,?,-1%,-5%,?
COCCNC(=O)C1(C)CCCN(Cc2ccccc2N(C)C)C1 (stereo not drawn),.,-4%,.,.,-14%
CC1CCN(Cc2c(C(=O)N/N=C/c3ccccc3O)nnn2-c2nonc2N)CC1,1%,7.3µM*,7.9µM*,10µM*,8.2µM*
CCn1cc(C2=NCCO2)c2ccccc21,0%,-18%,-17%,20µM*,6%
C/C(=N\Oc1cccc(F)n1)c1ccc(Cl)cc1Cl,-10%,-21%,17%,6%,-17%
SMILES,TDP1 inh,TDP1 cell noCPT,Gal4-VP16 FLuc,RORgamma inh,DT40 TDP1 CPT
O=c1[nH]c2cc3c(cc2cc1CN(CCc1ccccc1)Cc1nnnn1CC1CCCO1)OCO3 (stereo not drawn),-1%,23µM*,16%,-20%,?
COc1ccc(NC(=O)c2ccc(NCCCN3CCOCC3)c([N+](=O)[O-])c2)cc1,2%,18µM*,4%,1%,21µM*
Cc1ccccc1OCC(=O)Nc1nc(-c2ccncc2)cs1,1%,15µM*,.,.,21µM*
c1ccc(CC2CCN(c3nnnn3-c3ccccc3)CC2)cc1,0%,-30%,2%[0.365 µM],28%,-16%
Fc1ccc(-c2csc(=Nc3cccc(C(F)(F)F)c3)n2Cc2ccc3c(c2)OCO3)cc1,3%,13µM*,.,.,13µM*
CCN(C(=O)CSc1nc2ccccc2o1)c1c(N)n(Cc2ccccc2)c(=O)[nH]c1=O,.,1%,.,.,4%
COc1ccc(C(=O)CC(C#N)c2ccc3c(c2)OCO3)cc1OC (stereo not drawn),.,21µM*,.,.,?
COc1ccc(C(CCNCc2ccc(OC(C)C)cc2)C(C)C)cc1 (stereo not drawn),3%,6.5µM*,?,13µM*,4.6µM*
COc1cc2nc(N(C)C)nc(NC3CCN(C)CC3)c2cc1OC,.,4µM*,.,.,4.5µM*
O=C(c1ccc(Cl)cc1)N1CCCCC(Sc2nnc(-c3ccc4c(c3)OCO4)o2)C1=O (stereo not drawn),0%,-12%,?,1.4µM*,-3%
CC(C)Cn1c(N)c(C(=O)COC(=O)c2ccccc2Cl)c(=O)n(C)c1=O,7%,?,-12%,?,?
Cc1ccc2c(c1)-c1c(cnn1CC(=O)NC(C)CCc1ccco1)CO2 (stereo not drawn),5%,?,-3%,36%,?
CCOc1ccc(NC(=O)NCCN2CCN(c3cccc(C)c3C)CC2)cc1,-9%[12.3 µM],21µM*,4%,-24%,21µM*
COc1ccc(OC)c(C2C(C(=O)c3ccco3)=C(O)C(=O)N2Cc2cccnc2)c1 (stereo not drawn),6%,13%,-4%,?,17%
CCCN1CN(Cc2ccco2)c2nc3ccccc3n2C1,6%,?,-10%,-16%,15µM*
Cc1ccc(C(=O)NC(=S)NNC(=O)CCN2CCOCC2)cc1,4%,?,-13%,11µM*,?
Cc1ccc(-c2nnc(Nc3ccc(Cl)c(Cl)c3)c3ccccc23)cc1S(=O)(=O)N(C)C,4%[12.3 µM],?,.,.,?
COc1ccc(NC(=S)NCc2ccc(Cl)cc2)c(OC)c1,.,?,?,-12%[1.91 µM],?
COc1ccc(C2CN=NC23CCc2ccccc2C3=O)cc1 (stereo not drawn),-1%,23µM*,4%,28%,?
O=C(CSc1nncs1)NCCNC(=O)CSc1nncs1,0%,-2%,.,.,8%
O=C(Nc1ccc(F)c(Cl)c1)c1ccc2nc([C@@H]3O[C@H](CO)[C@H](O)[C@H](O)[C@H]3O)[nH]c2c1,.,16%,.,.,-10%
CCn1c(COc2ccc(=O)n(-c3ccccc3)n2)nnc1SCc1ccc(C)cc1,-7%,?,6%,29%,-28%
C=CCNc1cc(C(F)(F)F)nc(-c2ccccn2)n1,4%,?,7.1µM*,1.6µM*,18µM*
